The assay has as its system MDA-MB-468. The assay can be described thus: phospho-S6 immunofluorescence (DAPI-normalised), per-plate z-score; higher = higher phospho-S6 signal (less pathway suppression). The following applies: co-treatment: vehicle; 24 h. The protocol: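 GPCR-targeted compound library (MedChemExpress HY-L006) tested on MDA-MB-468 PTEN-null TNBC cells in 384-well plates at 0.1, 1 or 10 uM, combined with vehicle, GDC0941 450 nM or lapatinib 1 uM, for 24 h. Phospho-S6 (S240/244) immunofluorescence normalised to DAPI and expressed as a per-plate z-score; values are the mean of biological triplicates.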
Regarding `O=C(O[C@H]1CN2CCC1CC2)N1CCc2ccccc2[C@@H]1c1ccccc1` [Solifenacin (Succinate)] (compound 10 µM), the “phospho-S6 immunofluorescence (z-score)” value is -0.65. Next, `COc1nc(C)nc(Cl)c1NC1=NCCN1` [Moxonidine] (compound 10 µM): 0.7. The value for `OCCOCCN1CCN(C2=Nc3ccccc3Sc3ccccc32)CC1` [Quetiapine] (compound 10 µM) was 0.64; that for `CN1CCC(=C2c3ccccc3CCc3cccnc32)CC1` [Azatadine (dimaleate)] (compound 10 µM) was -0.32. Next, `CCN(CC)CC#CCOC(=O)C(O)(c1ccccc1)C1CCCCC1` (stereo not drawn) [Oxybutynin] (compound 10 µM): -0.04.

Consider `COc1cc(/C=C/C(=O)NCCn2c(C(F)(F)F)cc3ccccc32)cc(OC)c1OC` (compound 10 µM), for which the “phospho-S6 immunofluorescence (z-score)” value was -8.39. Next, `O=S(=O)(O)c1cc(O)ccc1O` [Ethamsylate] (compound 10 µM): 0.76; `CC[N+](CC)(CC)CCOc1cccc(OCC[N+](CC)(CC)CC)c1OCC[N+](CC)(CC)CC` [Gallamine Triethiodide] (compound 10 µM): 0.47.

Source of the values: the supplement of paper PMC7411640.
